# Several values for one entry are separate records, joined by “and”; a condition that tells them apart may be missing. Identical values can stand only once. Records with an inconclusive call do not appear. Activity calls are given as the source filed them. Calls come from the whole dose curve; as a rule, active = well fitted inhibition curve with a large enough effect; inconclusive = small, poorly fitted or top-dose-only effect; inactive = flat fitted curve, though single readings scatter.
# System: CRL-7250
# Experiment: Cytotoxic Profiling of Annotated Libraries Using Quantitative High-Throughput Screening (AID 1296008); note: nearly all actives have a fitted effect of over 60% in size
# Settings: Five cell lines viability, CellTiter-Glo ATP luminescence, 48-72 h; max response: hits give low values
# Procedure, shortened: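 Cells exposed to compounds for 48 or 72 hr at 37 degrees Celsius. Viability read as ATP-coupled luminescence with CellTiter-Glo after 10 min at room temperature.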
# % is set by controls: 0 for no effect and ±100 for the full control effect; potency is the fitted concentration of half-maximal effect.
SMILES,max response,Potency,outcome
C[C@@H]1C/C=C/C=C\C=C\C=C\[C@H](O[C@@H]2O[C@H](C)[C@@H](O)[C@H](N)[C@@H]2O)C[C@@H]2O[C@](O)(C[C@@H](O)C[C@H]3O[C@@H]3/C=C/C(=O)O1)C[C@H](O)[C@H]2C(=O)O,2.84% (inactive),–,–
C/C=C/C=C/C=C/C(=O)O[C@@H]1C=C(CO)C(O)(C(=O)O)[C@@]2(C)CCCC(C)(C)[C@H]12 (stereo not given in full),2.37% (inactive),–,–
Cc1cc(C)c(S(=O)(=O)N(Cc2ccc(-c3cccc(S(C)(=O)=O)c3)cc2)Cc2ccc(C(F)(F)F)o2)c(C)c1,-5.2% (inactive),–,–
C=CCc1ccc(O[C@@H]2O[C@H](CO[C@@H]3O[C@H](CO)[C@@H](O)[C@H](O)[C@H]3O)[C@@H](O)[C@H](O)[C@H]2O)c(O)c1,-24.9% (inactive),–,–
C=CC(C)(O)CC/C=C(\C)C(=O)OC1CC2(C(=O)O)CCC3(C)C(=CCC4C5(C)CCC(OC6OC(COC7OCC(O)C(O)C7O)C(O)C(OC7OCC(O)C(O)C7O)C6OC6OC(CO)C(O)C(O)C6OC6OCC(O)C(O)C6O)C(C)(C)C5CCC43C)C2CC1(C)C (stereo not given),0.69% (inactive),–,–
COc1cc(-c2cccc(O)c2)cc2c1OCO2,-4.5% (inactive),–,–
C=C1C(OC(C)=O)C(=O)C2C(C)(C)C(OC(C)=O)CCC2(C)C1CC(OC(C)=O)/C(C)=C/COC(C)=O (stereo not given),0.124% (inactive),–,–
C=CC(C)(O)CO[C@@H]1O[C@H](CO)[C@@H](O)[C@H](O)[C@H]1O (stereo not given in full),-1.51% (inactive),–,–
Cc1nc2c(-c3cnc(N)nc3)nc(N3CCOCC3)nc2n1C(C)C,–,291 nM (active) and 7.4 nM (active),–
C=C(C)[C@@H]1CC[C@](C)(O)[C@@H](OC(=O)c2ccccc2)C1,–,–,inactive
COc1ccccc1-n1c(SCC(=O)Nc2nc3ccc(C)cc3s2)nc2c(c1=O)SCC2,2.47% (inactive),–,–
Oc1ccc([C@H]2COc3cc(O)ccc3C2)cc1,–,–,inactive
C/C=C(/C)C(=O)O[C@H]1C=C(C)C[C@H](OC(=O)c2ccc(O)cc2)C2[C@](O)(C(C)C)CC[C@@]21C (stereo not given in full),-4.39% (inactive),–,–
C=C(C(=O)OC)C1CCC2(C)C(O[C@@H]3O[C@H](CO)[C@@H](O)[C@H](O)[C@H]3O)CC(=O)C(C)C2C1O (stereo not given in full),1.28% (inactive),–,–
CCC(C)C(=O)O[C@@H]1[C@@H](O)[C@@H](O[C@H]2O[C@H](CO)[C@@H](O)[C@H](O)[C@H]2O)O[C@H](CO)[C@H]1O (stereo not given in full),–,–,inactive
C[C@@H]1C[C@H]2[C@@H]3CCC4=CC(=O)C=C[C@]4(C)[C@@]3(F)[C@@H](O)C[C@]2(C)[C@@]1(O)C(=O)COP(=O)(O)O,-4.68% (inactive),–,–
CC1=CC(=O)C2C(C)(C)CC(O)CC2(C)C1CO (stereo not given),-38.7% (inactive),–,–
O=C(O)c1cc(O[C@@H]2O[C@H](CO[C@@H]3OC[C@@H](O)[C@H](O)[C@H]3O)[C@@H](O)[C@H](O)[C@H]2O)c2ccccc2c1O,3.92% (inactive),–,–
Cc1cc(N2CCCCC2)nc2ccccc12,-12.2% (inactive),–,–
O=C1NCc2nc3ccccc3c(=O)n2C1Cc1c[nH]c2ccccc12 (stereo not given),-3.24% (inactive),–,–

SMILES,max response,Potency,outcome
COC(=O)C1=COC(O[C@@H]2O[C@H](CO)[C@@H](O)[C@H](O)[C@H]2O)/C(=C\COC(=O)c2ccc(OC3OC(CO)C(O)C(O)C3O)c(OC)c2)C1CC(=O)OCCc1ccc(O)cc1 (stereo not given in full),-6.94% (inactive),–,–
C[C@@H]1C(=O)O[C@H]2[C@H]1CC[C@@]1(C)C(=O)C=C[C@](C)(O)[C@H]21,–,–,inactive
C[C@@H]1O[C@@H](O[C@H]2[C@H](OC(=O)C34CCC5(C)C(=CCC6C7(C)CC(O)C(O[C@@H]8O[C@H](C(=O)O)[C@@H](O)[C@H](O)[C@H]8O)C(C)(C(=O)O)C7CCC65C)C3CC(C)(C)CC4O)O[C@H](C)[C@@H](O)[C@@H]2O)[C@H](O)[C@@H](O[C@@H]2OC[C@](O)(CO)[C@H]2O[C@@H]2O[C@H](CO)[C@@H](O)[C@H](O)[C@H]2O)[C@H]1O (stereo not given in full),-4.39% (inactive),–,–
C=C(C)C(C)C1OC23CC4(CO2)C(CCC2C5(C)CCC(OC6OCC(O)C(OC7OC(CO)C(O)C(OC8OCC(O)C(O)C8O)C7O)C6OC6OC(CO)C(O)C6O)C(C)(C)C5CCC24C)C3C(C)(O)C1OC(C)=O (stereo not given),-0.008% (inactive),–,–
C[C@]12CC[C@@H]3c4ccc(O[C@@H]5O[C@H](C(=O)O)[C@@H](O)[C@H](O)[C@H]5O)cc4CC[C@H]3[C@@H]1CCC2=O,-0.486% (inactive),–,–
O=C(OCc1cccc(O)c1O[C@@H]1O[C@H](CO)[C@@H](O)[C@H](O)[C@H]1O)C1(O)C(=O)C2C=CC1C1C=CC(=O)C(O)(C(=O)OCc3cccc(O)c3O[C@@H]3O[C@H](CO)[C@@H](O)[C@H](O)[C@H]3O)C21 (stereo not given in full),-8.04% (inactive),–,–
C=CC1(C)CC(OC(=O)C(=C)C(O)COC(C)=O)C(C(=C)C(=O)OC)C(O)C1C(=C)CO (stereo not given),–,–,inactive
C=C1C(=O)OC2/C=C(\C)CC/C=C(\C(=O)O)CC/C=C(\C)CCC12 (stereo not given),–,–,inactive
CC1=C(C)C(=O)OC(C(C)(O)C2CCC3C4CC=C5CC(OC6OC(COC7OC(CO)C(O)C(O)C7O)C(O)C(O)C6O)CC(O)C5(C)C4CCC32C)C1 (stereo not given),-12.7% (inactive),–,–
C/C=C(\C)C(=O)O[C@@H]1CC2[C@@H](CC=C3C[C@@H](O[C@H]4C[C@H](OC)[C@H](O[C@H]5C[C@H](OC)[C@H](O[C@H]6C[C@H](OC)[C@H](O[C@H]7C[C@@H](OC)[C@H](O[C@@H]8O[C@H](CO)[C@@H](O)[C@H](O)[C@H]8O)[C@@H](C)O7)[C@@H](C)O6)[C@@H](C)O5)[C@@H](C)O4)CC[C@@]32C)[C@@]2(O)CC[C@H](C(C)=O)[C@@]12C (stereo not given in full),2.31% (inactive),–,–
COc1c2c(c(C)c3c1C(=O)OC3)O[C@@]1(C)C[C@@H](O)[C@]34O[C@](OC)(CC[C@]3(C)[C@H]1C2)OC4(C)C,–,–,inactive
CCC(C)/C=C(C)/C=C/C1=CC2=C(Cl)C(=O)C(C)(OC(C)=O)C(=O)C2=CN1C1CCCCN(C(CCC(N)=O)C(=O)O)C1=O (stereo not given),–,–,inactive
COc1cc(/C=C/C(=O)OC[C@H]2O[C@H](O[C@]3(CO)O[C@H](CO)[C@@H](O)[C@@H]3O)[C@H](O)[C@@H](O)[C@@H]2O)cc(OC)c1O,0.115% (inactive),–,–
C=CC(C)(C)C12CC3C(=O)NC(Cc4cnc[nH]4)C(=O)N3C1Nc1ccccc12 (stereo not given),-2.57% (inactive),–,–
C=CC(C)(CC/C=C(\C)CC/C=C(\C)CC(O)/C=C(\C)C(=O)O)O[C@@H]1O[C@H](CO)[C@@H](O)[C@H](O)[C@H]1O[C@@H]1O[C@H](CO)[C@@H](O)[C@H](O)[C@H]1O (stereo not given in full),–,–,inactive
CC(C#N)C(C)O[C@@H]1O[C@H](CO)[C@@H](O)[C@H](O)[C@H]1O (stereo not given in full),–,–,inactive
COC(=O)[C@H](OC(C)=O)[C@H]1C(C)(C)C(=O)[C@H]2CC3=C4CC(=O)O[C@@H](c5ccoc5)[C@]4(C)CCC3[C@@]1(C)C2=O (stereo not given in full),-5.81% (inactive),–,–
COC(=O)C1=CO[C@@H](O[C@@H]2O[C@H](CO)[C@@H](O)[C@H](O)[C@H]2O)[C@@H]2[C@@](C)(O)[C@@H](O)C[C@]12O,-11.5% (inactive),–,–
CCOc1nc2cccc(C(=O)OCc3oc(=O)oc3C)c2n1Cc1ccc(-c2ccccc2-c2noc(O)n2)cc1,–,–,inactive
C/C=C/C=C/C=C/C(=O)O[C@@H]1[C@@H](OC)C2=C(C(=O)N(C(C)C(=O)O)C2)[C@@]2(C)CCCC(C)(C)[C@H]12 (stereo not given in full),-1.32% (inactive),–,–

# — PubChem BioAssay (NCATS)
